Data reported in PubChem BioAssay AID2013 (Sanford-Burnham Center for Chemical Genomics, 2009).
The whole screen tested about 290,000 compounds, of which about 370 (0.13%) were called active.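 How the source made its calls: active means spots per cell inhibited over 60%, with over 100 cells counted and total cytoplasm intensity under 500,000; inconclusive means wells with under 100 cells, flagged as likely toxic; inactive means the rest.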 Many of the other results were omitted from the sample, so actives are more common in it than they were. Measured potencies and affinities stand elsewhere.

molecular target: G-protein coupled receptor 55 (Homo sapiens) (UniProt Q9Y2T6); test: GPR55 antagonists blocking LPI-driven arrestin recruitment, primary screen, imaging, U2OS, beta-arrestin-GFP, LPI agonist (AID 2013); conditions: U2OS GPR55 beta-arrestin-GFP translocation imaging, LPI antagonism; at 10 µM; stronger effect = higher value;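 further: U2OS cells stably carrying GPR55 and arrestin-GFP stimulated by 5 µM LPI near EC80; imaged beta-arrestin-GFP aggregate spots per cell after agonist stimulation; plate controls were LPI-stimulated DMSO wells for no effect and DMSO wells without LPI for full effect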
Sequence (Q9Y2T6 whole entry, looked up): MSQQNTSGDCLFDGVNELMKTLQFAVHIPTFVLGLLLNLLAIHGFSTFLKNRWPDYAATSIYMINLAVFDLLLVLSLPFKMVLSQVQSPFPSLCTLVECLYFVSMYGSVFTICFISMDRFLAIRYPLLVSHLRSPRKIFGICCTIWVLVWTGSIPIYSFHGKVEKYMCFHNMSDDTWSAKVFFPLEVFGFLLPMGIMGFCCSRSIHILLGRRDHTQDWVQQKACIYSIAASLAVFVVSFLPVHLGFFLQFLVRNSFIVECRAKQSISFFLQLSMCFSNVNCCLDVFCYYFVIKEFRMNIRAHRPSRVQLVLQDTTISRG

inhibition, inactive:
O=C(c1ccco1)N(CC1CCCO1)c1nc(-c2ccccc2)cs1 (stereo unspecified) -1.7%, CCN(CC)S(=O)(=O)c1ccc(N2CCOCC2)c(NC(=O)COc2ccccc2C#N)c1 -13.6%, COc1ccc(S(=O)(=O)N(CC(=O)N2CCCCCC2)c2ccccc2OC)cc1 9.8%, N=C1S/C(=C\c2cccc3ccccc23)C(=O)N1c1ccc(F)cc1 -1.5%, COCCCNC(=O)CCc1ccccc1 -1.2%, COc1ccc(S(=O)(=O)CC(=O)c2cc3cccc(C)c3oc2=O)cc1 -0.3%, Nn1c(CSc2nc3ccccc3o2)nnc1CSc1nc2ccccc2o1 2.1%, Fc1ccc(NC(=S)NC2CCN(Cc3ccccc3)CC2)cc1 28.1%, COC(=O)C1=C(N)Oc2c(oc(CO)cc2=O)C1c1ccc(F)cc1 (stereo unspecified) 6%, COc1cc(S(=O)(=O)N2CCC(C(N)=O)CC2)c(C)cc1C -8.6%, Cc1nnsc1Sc1ccccc1C(=O)O -7.1%, CC1CN(S(=O)(=O)c2ccc(NC(=O)CCN3C(=O)c4ccccc4C3=O)cc2)CC(C)O1 (stereo unspecified) 4.4%, CC(=O)Nc1ccc(Nc2nc(C(F)(F)F)nc3c2nnn3Cc2ccccc2Cl)cc1 -4.9%, Cn1cc([C@@H]2C[C@H]3CN(C4CCCC4)C(=O)[C@]34CCCN24)c(-c2ccccc2)n1 -0.1%, Cc1ccc(CNC(=O)c2ccc(CS(=O)(=O)c3ccccc3C)o2)cc1 7.3%, Cc1c([C@H]2[C@@H](CC#N)C2(C)C)c2ccccc2n1C -0.3%, COc1ccccc1NC(=O)CCN1CC(C)OC(C)C1 (stereo unspecified) 3.2%, Cc1cccc(NC(=O)C2C3C=CC4(O3)C2C(=O)N(CCCN2CCCC2)C4C(=O)NC2CCCC(C)C2C)c1 (stereo unspecified) -6.5%, CC(C)c1ccc(CN2C(=O)NC3(CCCCCC3)C2=O)cc1 4.2%, CC(=O)Nc1cccc(C(=O)OCC(=O)c2ccccc2Cl)c1 -0.6%, O=C(CO/N=C1\CCCc2nonc21)Nc1ccccc1Cl 0.5%, O=C(N1CCCCC1)C1(c2ccccc2)CCCCC1 4.3%, COC(=O)c1[nH]c2ccccc2c1NC(=O)c1ccccc1[N+](=O)[O-] 12.4%, O=C(O)C1C(C(=O)O)C1(c1ccccc1)c1ccccc1 (stereo unspecified) -6.8%, O=C(NC1CCCN(c2ccc(C(F)(F)F)cn2)C1)c1cc(Cl)ccc1F (stereo unspecified) 9.1%, CCOC(=O)C1=C(C)NC(C)=C(C(=O)OCC)C1c1ccc(C)o1 10.1%, Cc1ccc(CC(=O)N2CCN(c3ccccn3)CC2)cc1 1.5%, O=C(N1CCOCC1)C1(c2ccc(Cl)cc2)CCCC1 44.4%, CN(C(=O)c1ccc(OC2CCN(Cc3ccccn3)CC2)cc1)C1CCCCC1 -18.7%, O=C(/C=C/c1ccco1)Nc1ccccc1N1CCOCC1 10.8%, Cc1[nH]n(C(N)=S)c(=O)c1N=Nc1ccccc1C(F)(F)F 7.7%, COC(=O)c1sc(NC(=O)/C=C/c2ccc(C)cc2)nc1C 16.9%, COc1ccc(C2c3ccc4ccccc4c3Oc3ncn(Cc4ccco4)c(=N)c32)cc1OC (stereo unspecified) 96.1%, CCOC(=O)c1c(CN(C)C)n(-c2ccccc2)c2cc(Br)c(O)cc12 3.4%, CCOC(=O)C(=O)c1cn(C2OCC(OC(C)=O)C(OC(C)=O)C2OC(C)=O)c2ccccc12 (stereo unspecified) 6.8%, CN(C)c1ccc(C2(c3ccc(N(C)C)cc3)OC(=O)c3cc(N)ccc32)cc1 6.1%, CN(CC(=O)Nc1cccc(F)c1)C(=O)c1cc(S(=O)(=O)N(C)C)ccc1N1CCCC1 13.5%, COc1ccc(OC)c(CNc2c(C=O)c(=O)[nH]c3ccccc23)c1 1.2%, O=C(NC(=S)Nc1ccc(Cl)c(C(=O)O)c1)c1cccc(COc2ccccc2)c1 3.5%, N=C1SCC(=O)N1c1ncc(Cc2ccc(F)cc2)s1 12.6%, COc1cc(/C=C(\C#N)C(=O)NC2CCCCC2C)ccc1OS(=O)(=O)c1ccc(C)cc1 (stereo unspecified) 28.8%

inhibition, active:
c1ccc(CN2CCC(Nc3nc(-c4cccs4)nc4ccccc34)CC2)cc1 84.6%, CC1(c2ccccc2)CC(C)(C)N(C(=O)c2cc([N+](=O)[O-])cc([N+](=O)[O-])c2)c2ccccc21 (stereo unspecified) 64.4%, Cc1ccc(NC(=O)COC(=O)C2CC3C=CC2C3)cc1S(=O)(=O)N1CCCCC1 (stereo unspecified) 64.8%, CCOC(=O)C1=C(C)NC(C)=C(C(=O)OC)C1c1cccc(Cl)c1Cl (stereo unspecified) 85.2%, COc1ccc(NC(=O)/C(Cl)=C(/Cl)S(=O)(=O)Cc2ccccc2)cn1 93.7%
